# In ChEMBL document CHEMBL3988442, “University of Dundee, Small-Polar-MMV Screening Library” (2021):
# For some of these results: Potency and affinity values are given separately.
# Key:
# Parameters in all cases: scale not given: direction of the effect not stated beside the values
# [1] = target: Protein translocase subunit SecA (Escherichia coli (strain K12)) (UniProt P10408); test: Assay to Identify E. coli SecA ATPase Inhibitors; type: functional; conditions: 30 µM
# [2] = target: T1, Ubiquitin-activating enzyme e1, putative (Leishmania donovani (strain BPK282A1)) (UniProt E9BSI1); test: Leishmania donovani Ubiquitin Activating Enzyme (LdE1); type: functional; conditions: 30 µM
# T1 sequence (whole entry): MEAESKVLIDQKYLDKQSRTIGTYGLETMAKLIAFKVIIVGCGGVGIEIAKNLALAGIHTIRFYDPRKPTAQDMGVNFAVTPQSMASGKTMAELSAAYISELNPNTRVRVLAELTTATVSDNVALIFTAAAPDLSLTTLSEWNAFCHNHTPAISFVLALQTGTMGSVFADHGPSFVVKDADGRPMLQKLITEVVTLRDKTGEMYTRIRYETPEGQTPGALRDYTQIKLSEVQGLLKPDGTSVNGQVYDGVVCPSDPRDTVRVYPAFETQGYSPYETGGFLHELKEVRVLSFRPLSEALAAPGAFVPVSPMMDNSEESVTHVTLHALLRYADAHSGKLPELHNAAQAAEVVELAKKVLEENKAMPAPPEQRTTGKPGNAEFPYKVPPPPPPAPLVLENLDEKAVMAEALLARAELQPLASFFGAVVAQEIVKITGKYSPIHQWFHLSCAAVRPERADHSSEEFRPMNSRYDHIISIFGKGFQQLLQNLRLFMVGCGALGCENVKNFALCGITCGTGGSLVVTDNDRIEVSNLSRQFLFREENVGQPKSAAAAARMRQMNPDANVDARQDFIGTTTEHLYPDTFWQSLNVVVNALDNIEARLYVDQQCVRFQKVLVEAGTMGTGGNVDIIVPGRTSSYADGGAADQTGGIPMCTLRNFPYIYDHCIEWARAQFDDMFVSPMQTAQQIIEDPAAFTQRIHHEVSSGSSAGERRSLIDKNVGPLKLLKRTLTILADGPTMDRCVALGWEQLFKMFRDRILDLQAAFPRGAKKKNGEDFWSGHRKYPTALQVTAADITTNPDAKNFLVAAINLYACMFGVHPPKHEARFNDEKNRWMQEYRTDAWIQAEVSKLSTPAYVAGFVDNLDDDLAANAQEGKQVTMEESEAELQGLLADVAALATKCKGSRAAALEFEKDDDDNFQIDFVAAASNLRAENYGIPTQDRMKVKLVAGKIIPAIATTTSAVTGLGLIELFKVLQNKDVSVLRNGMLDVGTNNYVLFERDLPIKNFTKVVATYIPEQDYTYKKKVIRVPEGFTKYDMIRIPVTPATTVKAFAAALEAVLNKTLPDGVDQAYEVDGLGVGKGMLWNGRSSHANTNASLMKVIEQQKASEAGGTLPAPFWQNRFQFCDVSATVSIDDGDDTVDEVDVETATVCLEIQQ
# [3] = target: AMP-activated protein kinase, AMPK (Homo sapiens) (UniProt P54646+O43741+P54619+Q9UGJ0+Q9Y478+Q13131+Q9UGI9); test: AMP-dependent Kinase enzyme assay. An in vitro enzyme assay that detects ADP turnover that is directly proportional to AMPK activity. This uses naive AMPK that is activated during the assay with MK-8722; type: functional; conditions: 30 µM
# [4] = target: Sialic acid-binding Ig-like lectin 9 (Homo sapiens) (UniProt Q9Y336); test: Hs-Siglec9 ALPHAscreen SOP 20170721; conditions: 10 µM
# Sequence of Sialic acid-binding Ig-like lectin 9 (Homo sapiens) (Q9Y336 whole entry): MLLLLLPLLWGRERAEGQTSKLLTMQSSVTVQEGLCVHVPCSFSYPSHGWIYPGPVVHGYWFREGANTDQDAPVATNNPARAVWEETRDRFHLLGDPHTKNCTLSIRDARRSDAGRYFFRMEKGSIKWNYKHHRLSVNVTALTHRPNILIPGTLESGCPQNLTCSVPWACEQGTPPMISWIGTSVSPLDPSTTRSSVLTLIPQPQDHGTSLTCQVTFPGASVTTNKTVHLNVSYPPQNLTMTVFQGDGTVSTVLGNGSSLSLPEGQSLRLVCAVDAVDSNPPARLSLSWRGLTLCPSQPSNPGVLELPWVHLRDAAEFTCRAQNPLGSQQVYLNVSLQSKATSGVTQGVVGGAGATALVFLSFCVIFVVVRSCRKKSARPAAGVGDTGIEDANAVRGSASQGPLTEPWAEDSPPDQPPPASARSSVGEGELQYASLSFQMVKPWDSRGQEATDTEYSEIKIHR
# Trypanosoma cruzi = test: Trypanosoma cruzi phosphomannomutase and mannose-1-phosphate guanylyltransferase assay; type: functional; conditions: 10 µM
# [5] = target: T2, Arginase-2, mitochondrial (Homo sapiens) (UniProt P78540); test: in vitro enzyme assay to detect the production of urea directly proportional to the activity of Arginase II; type: functional; conditions: 33.3 µM; further: in the data most compounds retested in dose-response had high values
# T2 sequence (whole entry): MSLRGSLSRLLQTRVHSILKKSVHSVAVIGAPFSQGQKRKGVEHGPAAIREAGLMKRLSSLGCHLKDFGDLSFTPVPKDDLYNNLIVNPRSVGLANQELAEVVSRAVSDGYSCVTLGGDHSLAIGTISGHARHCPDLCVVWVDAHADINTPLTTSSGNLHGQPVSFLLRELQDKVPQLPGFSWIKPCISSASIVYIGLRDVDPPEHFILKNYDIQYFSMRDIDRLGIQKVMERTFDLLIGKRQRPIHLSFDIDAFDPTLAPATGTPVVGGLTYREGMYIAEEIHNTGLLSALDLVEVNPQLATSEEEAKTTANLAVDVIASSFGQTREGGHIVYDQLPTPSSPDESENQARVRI
# [6] = target: T3, Proteasome subunit beta (Trypanosoma cruzi) (UniProt O96673); test: Trypanosoma cruzi proteasome chymotrypsin-like activity (TcProtChymo) assay.; further: in the data most compounds retested in dose-response had high values; type: functional; conditions: 9.37 µM
# T3 sequence (whole entry): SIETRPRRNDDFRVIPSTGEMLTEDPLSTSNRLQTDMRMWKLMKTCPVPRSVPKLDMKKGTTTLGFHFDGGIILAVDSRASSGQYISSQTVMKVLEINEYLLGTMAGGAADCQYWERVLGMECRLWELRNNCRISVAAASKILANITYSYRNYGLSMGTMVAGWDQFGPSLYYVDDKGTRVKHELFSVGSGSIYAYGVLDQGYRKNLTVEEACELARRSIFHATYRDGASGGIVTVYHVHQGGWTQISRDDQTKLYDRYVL
# Homo sapiens = species on record: Homo sapiens; test: To identify inhibition of the IFN signalling (Jak-Stat) pathway via expression of an eGFP reporter gene under the control of an IFN-stimulated response element (ISRE) containing MxA promoter.; type: functional; conditions: 30 µM
# [7] = target: T4, Tyrosyl-tRNA synthetase, putative (Trypanosoma cruzi (strain CL Brener)) (UniProt Q4DSP6); test: Trypanosoma cruzi tyrosyl tRNA synthetase (TcYRS) _High Tyrosine SOP; type: functional; conditions: 30 µM; further: in the data most compounds retested in dose-response had high values
# T4 sequence (whole entry): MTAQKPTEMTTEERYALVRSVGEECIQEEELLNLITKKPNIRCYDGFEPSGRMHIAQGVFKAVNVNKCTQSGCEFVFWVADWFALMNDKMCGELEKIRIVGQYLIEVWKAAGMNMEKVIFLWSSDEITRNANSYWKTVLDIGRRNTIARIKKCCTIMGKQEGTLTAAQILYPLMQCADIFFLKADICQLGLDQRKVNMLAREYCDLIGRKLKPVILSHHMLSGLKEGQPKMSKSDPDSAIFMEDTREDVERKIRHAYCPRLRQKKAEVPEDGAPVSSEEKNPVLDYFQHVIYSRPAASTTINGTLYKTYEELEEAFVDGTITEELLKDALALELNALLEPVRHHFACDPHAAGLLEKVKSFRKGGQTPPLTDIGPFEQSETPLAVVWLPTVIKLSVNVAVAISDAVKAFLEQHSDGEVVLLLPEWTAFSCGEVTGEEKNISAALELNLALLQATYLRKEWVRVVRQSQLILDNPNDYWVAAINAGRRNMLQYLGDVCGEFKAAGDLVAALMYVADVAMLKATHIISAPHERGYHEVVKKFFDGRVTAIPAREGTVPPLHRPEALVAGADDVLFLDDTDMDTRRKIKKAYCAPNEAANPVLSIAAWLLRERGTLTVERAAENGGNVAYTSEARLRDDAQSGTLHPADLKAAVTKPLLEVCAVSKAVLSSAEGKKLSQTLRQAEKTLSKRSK
# [8] = target: T4, Tyrosyl-tRNA synthetase, putative (Trypanosoma cruzi (strain CL Brener)); test: Trypanosoma cruzi tyrosyl tRNA synthetase (TcYRS) SOP; type: functional; conditions: 30 µM
# [9] = target: Chromo domain-containing protein 1 (Saccharomyces cerevisiae (strain ATCC 204508 / S288c) (Baker's yeast)) (UniProt P32657); test: ScCHD-1 Enzyme Inhibition Assay; type: functional; conditions: 30 µM; further: in the data most compounds retested in dose-response had high values
# Sequence of Chromo domain-containing protein 1 (Saccharomyces cerevisiae (strain ATCC 204508 / S288c) (Baker's yeast)) (P32657 whole entry, the tested form may be a part): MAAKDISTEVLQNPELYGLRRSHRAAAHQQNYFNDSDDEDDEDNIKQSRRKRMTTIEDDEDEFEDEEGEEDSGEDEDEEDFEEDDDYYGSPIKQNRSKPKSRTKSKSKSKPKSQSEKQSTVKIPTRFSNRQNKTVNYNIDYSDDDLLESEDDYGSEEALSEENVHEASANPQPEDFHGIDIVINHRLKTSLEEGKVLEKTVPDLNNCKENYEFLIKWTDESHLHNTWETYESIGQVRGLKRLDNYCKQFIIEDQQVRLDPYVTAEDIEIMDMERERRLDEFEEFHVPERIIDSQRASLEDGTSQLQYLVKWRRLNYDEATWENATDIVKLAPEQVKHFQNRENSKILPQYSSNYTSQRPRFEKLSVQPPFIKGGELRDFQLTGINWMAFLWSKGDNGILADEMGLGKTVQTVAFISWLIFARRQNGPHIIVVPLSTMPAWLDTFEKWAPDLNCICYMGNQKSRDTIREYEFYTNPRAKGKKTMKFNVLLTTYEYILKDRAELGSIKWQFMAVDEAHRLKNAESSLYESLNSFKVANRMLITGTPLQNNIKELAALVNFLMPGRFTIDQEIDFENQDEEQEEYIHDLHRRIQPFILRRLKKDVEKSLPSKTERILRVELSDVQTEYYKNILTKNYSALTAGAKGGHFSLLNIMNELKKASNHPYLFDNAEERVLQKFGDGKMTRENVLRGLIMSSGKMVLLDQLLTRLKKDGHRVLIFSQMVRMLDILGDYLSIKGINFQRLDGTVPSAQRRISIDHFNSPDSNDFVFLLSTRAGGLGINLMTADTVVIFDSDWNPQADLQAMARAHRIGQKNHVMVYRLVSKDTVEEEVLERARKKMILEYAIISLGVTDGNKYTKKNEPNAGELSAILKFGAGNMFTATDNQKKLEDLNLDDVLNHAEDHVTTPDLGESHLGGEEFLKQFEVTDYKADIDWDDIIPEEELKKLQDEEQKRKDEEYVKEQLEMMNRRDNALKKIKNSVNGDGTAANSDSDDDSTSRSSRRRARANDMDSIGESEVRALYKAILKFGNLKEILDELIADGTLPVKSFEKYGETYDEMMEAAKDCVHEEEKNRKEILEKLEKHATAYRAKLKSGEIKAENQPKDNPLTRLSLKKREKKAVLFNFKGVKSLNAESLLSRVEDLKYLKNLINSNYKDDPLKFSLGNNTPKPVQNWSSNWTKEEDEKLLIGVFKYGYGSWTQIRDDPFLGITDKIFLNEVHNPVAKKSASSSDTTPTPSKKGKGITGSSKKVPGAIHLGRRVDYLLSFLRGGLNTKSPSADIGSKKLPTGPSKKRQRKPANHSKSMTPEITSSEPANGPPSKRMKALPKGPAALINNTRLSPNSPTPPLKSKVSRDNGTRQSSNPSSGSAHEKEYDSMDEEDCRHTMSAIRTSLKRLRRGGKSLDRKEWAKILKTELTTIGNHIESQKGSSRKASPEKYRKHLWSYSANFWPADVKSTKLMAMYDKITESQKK
# Sequence of Protein translocase subunit SecA (Escherichia coli (strain K12)) (P10408 whole entry): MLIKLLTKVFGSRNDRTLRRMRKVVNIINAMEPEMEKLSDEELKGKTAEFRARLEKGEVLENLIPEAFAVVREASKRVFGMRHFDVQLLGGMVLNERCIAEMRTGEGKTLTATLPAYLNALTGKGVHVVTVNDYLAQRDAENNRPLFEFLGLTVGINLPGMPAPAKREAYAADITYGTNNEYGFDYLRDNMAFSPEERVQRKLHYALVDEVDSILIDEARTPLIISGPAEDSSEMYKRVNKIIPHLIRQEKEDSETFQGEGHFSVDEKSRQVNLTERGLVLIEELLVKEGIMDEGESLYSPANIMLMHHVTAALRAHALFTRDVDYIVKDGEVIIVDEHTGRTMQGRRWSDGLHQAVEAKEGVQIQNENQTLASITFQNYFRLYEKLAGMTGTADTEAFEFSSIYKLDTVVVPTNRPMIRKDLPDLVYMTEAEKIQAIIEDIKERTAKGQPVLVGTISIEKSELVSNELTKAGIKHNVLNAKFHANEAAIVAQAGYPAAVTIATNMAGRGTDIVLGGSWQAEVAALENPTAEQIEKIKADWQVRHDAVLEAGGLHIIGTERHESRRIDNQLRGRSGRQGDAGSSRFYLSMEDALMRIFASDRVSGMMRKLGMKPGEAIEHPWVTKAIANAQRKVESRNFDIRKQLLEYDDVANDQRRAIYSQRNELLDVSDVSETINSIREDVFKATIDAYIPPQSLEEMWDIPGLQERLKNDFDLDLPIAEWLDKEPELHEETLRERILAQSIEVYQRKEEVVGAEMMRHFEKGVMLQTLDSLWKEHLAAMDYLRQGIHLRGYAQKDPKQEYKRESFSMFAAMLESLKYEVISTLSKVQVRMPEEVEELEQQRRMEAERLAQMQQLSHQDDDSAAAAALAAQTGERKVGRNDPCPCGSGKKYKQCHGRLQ
SMILES,Percent Effect [1] [%],Percent Effect [2] [%],Percent Effect [3] [%],Percent Effect [4] [%],Percent Effect (Trypanosoma cruzi) [%],Percent Effect [5] [%],Percent Effect [6] [%],Percent Effect (Homo sapiens) [%],Percent Effect [7] [%],Percent Effect [8] [%],Percent Effect [9] [%]
Cc1nn(C)c(C)c1CC(=O)N1CCCC(n2cccn2)C1 (stereo unspecified),-2.93,-5.26,-2.25,-1.17,6.26,-5.4,2.12,-14.2,3.45,3.7,0.321
COC(=O)c1ccc(N2CCN(C(=O)c3ccncc3)C(C)C2)cc1 (stereo unspecified),-4.64,20.2,-9.5,4.75,4.63,-2.66,10.1,20.8,8.37,24.1,-9.65
Cc1nn(C)c(N2CCOCC2)c1CNCc1ccc(Cl)s1,-3.24,10.4,2.59,-1.94,2.06,1.9,9.62,11.3,11.4,25.9,-8.79
CC1CN(CC(=O)Nc2nncs2)CCN1c1nccs1 (stereo unspecified),1.26,8.11,-4.77,-8.19,-5.29,0.924,16.5,25.9,4.95,18.3,-4.83
CC1CCCN(C(=O)CCc2cccnc2)C1 (stereo unspecified),2.47,17.7,0.257,-8.86,-5.57,6.84,7.29,25.3,3.45,16.5,-0.749
O=C(CCc1ccccc1)N1CCC(N2CCNC2=O)CC1,-4.14,7.79,3.48,-3.35,-4.6,1.47,6.06,15.5,3.81,14.1,-13.9
CC(C)NC(=O)c1nnn(-c2cccc(C(F)(F)F)c2)c1C1CC1,-3.01,15.3,-3.96,15.4,5.73,15.4,22.8,11.4,4.21,12.8,77.3
CNCC(=O)N1CCCC(c2nccnc2Oc2cccc(F)c2)C1 (stereo unspecified),-7.42,10.7,10,-1.6,-3.74,-3.03,9.25,11.8,3.19,3.85,-4.73
Cc1cc(C(=O)N2CCCC2Cn2nc(C)cc2C)on1 (stereo unspecified),-2.76,10.8,-7.13,13.4,3.87,-7.62,4.14,8.42,5.42,18.5,-8.04
COc1c(CNCc2ccc(CN(C)C)cc2)c(C)nn1C,3.12,-1.27,3.93,0.303,3.79,4.95,9.26,-11.7,-3.12,2.53,-2.72
O=C(c1ccc[nH]1)N1CCn2cc(CN3CCCC3)nc2C1,-5.65,0,7.25,-0.683,-3.35,-0.699,9.07,8.62,1.06,3.85,-0.931
